The full list was thinned out, with hits kept by preference.
Pf Dd2 growth: inhibitors of Plasmodium falciparum Dd2 growth | P. falciparum Dd2 growth, SYBR Green, 72 h | Potency, µM (top dose mostly 28.9 µM), without a hit: top-dose activity, negative = inhibition, actives largely listed as inhibitors | 120,000 tested, 4.3% active | AID 1347417; active = well fitted inhibition curve with a large enough effect;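 also: plate controls were DMSO vehicle for no effect and reference drug for full effect; nearly all actives have a fitted effect of over 65% in size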
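Readout: SYBR Green fluorescence, 485 nm excitation, 535 nm emission, after ~16 h lysis at 37C. Before that, Dd2-infected red cells (2.5% hematocrit) grew 72 h with compound, 29 uM top final concentration.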
* hit, by the source's call; [ ] = dose if it differs, or a comment. Potency is read from the fitted curve at half-maximal effect.

CCCCOc1ccc(CNC(=O)c2ccc(-c3nc(CN4CCc5ccccc54)c(C)o3)cc2)cc1 was read as Pf Dd2 growth -25.1%.
For CCc1nc(C)c(C(=O)N2C[C@H]3CC[C@@H]2CN(C(=O)c2ccccc2)C3)s1 the results were Pf Dd2 growth -2.7%.
For COc1ccccc1CNC(=O)c1ccc2c(c1)N(Cc1ccc(C)cc1)CCS2 the results were Pf Dd2 growth 10µM*.
For COc1ccc(C(=O)/C=C/c2cn(CC(O)CN3CCc4ccccc43)c3ccccc23)cc1OC (centres undefined) the results were Pf Dd2 growth 8.91µM*.
For Fc1cccc(-c2cc3c(cn2)CN(Cc2ccncc2)CCN3)c1 the results were Pf Dd2 growth inactive.
COc1ccc(C2Cn3cnc(C(=O)N4CCC(C(=O)NCC5CCCCC5)CC4)c3CO2)cc1 (centres undefined) was read as Pf Dd2 growth -19.2%.
For COCCOC1CN(C2CCN(Cc3cccc(F)c3)CC2)C12CCCCC2 (centres undefined) the results were Pf Dd2 growth 3.55µM*.
Screening Cc1oc2c(c1C(=O)N(C)CCc1ccccn1)CN(Cc1cccc(F)c1)CC2 returned Pf Dd2 growth -25.8%.
Cc1cccc(OCC(=O)Nc2c(C(=O)N3CCN(c4ccccc4)CC3)oc3ccccc23)c1 was read as Pf Dd2 growth 11.2µM*.
O=C(NCc1cccnc1)C1CCN(Cc2cc3ccccc3n2Cc2ccccc2)CC1 was read as Pf Dd2 growth 11.2µM*.
O=C(NCCCn1ccnc1)C1CCCN(c2nc(-c3ccccc3)nc3c2CCC3)C1 (centres undefined) was read as Pf Dd2 growth inactive.
`O=C(Nc1nncs1)C1CC(=O)N(c2n[nH]c3cccc(F)c23)C1` (centres undefined) gave Pf Dd2 growth -19.7%.
For FC(F)(F)CN1C2CCC1CN(c1cnc3ccccc3c1)C2 the results were Pf Dd2 growth -27.4%.
Screening COc1ccccc1NC(=O)N1CCc2cc(OC)c(OC)cc2C1CNC(C)=O (centres undefined) returned Pf Dd2 growth 9.0%.
CCC(=O)N1CCc2c(C(=O)NCc3cc(OC)ccc3OC)cccc21 was read as Pf Dd2 growth inactive.
`COc1ccccc1-c1nnc([C@H]2CCN(C3CCN(C)CC3)C2)o1` gave Pf Dd2 growth inactive.
For CCC(=O)Nc1ccc2nnc(-c3ccc(C(=O)Nc4ccc5c(c4)OCCO5)cc3)n2c1 the results were Pf Dd2 growth 0.282µM*.
Screening CCOC(=O)N1CCc2c(sc3c2c(=O)n(-c2ccc(Cl)cc2)c(=O)n3Cc2cccc(OC)c2)C1 returned Pf Dd2 growth -21.3%.
For COc1cccc(-c2nc(SCC(=O)Nc3ccc4c(c3)OCO4)c(-c3ccccc3)[nH]2)c1 the results were Pf Dd2 growth -22.0%.
`NCCO[C@H]1C[C@@H](O)C12CCN(C(=O)Cn1cnnn1)CC2` gave Pf Dd2 growth -8.1%.
COc1cc(NC(=O)N[C@H]2CO[C@H]3[C@@H]2OC[C@@H]3Nc2nccc(C(C)(C)C)n2)cc(OC)c1 was read as Pf Dd2 growth inactive.
Cc1ccccc1OCCn1c(=N)n(C(C)C)c2ccccc21 was read as Pf Dd2 growth 5.62µM*.
O=C(NCc1ccccc1Cl)c1cc2c(s1)-c1ccccc1SC2 was read as Pf Dd2 growth -1.0%.
Screening CCN(CC)CCOC(=O)c1ccc(NC(=O)CSc2cc(=O)n(CC)c3ccccc23)cc1 returned Pf Dd2 growth 88.6%.
Cn1ncc(N2CCCC(CC(=O)NCCN3CCCCC3)C2)cc1=O (centres undefined) was read as Pf Dd2 growth 24.9%.
COc1ccc(-c2noc(CC3CCN(C(=O)COc4cccc(C)c4)CC3)n2)cc1 was read as Pf Dd2 growth -9.8%.
Screening COc1ccc2cc1Nc1ccc(cc1)C[C@H](NCc1cccc(C(=O)O)c1)C(=O)N(C)[C@H](C(=O)Nc1ccccc1OCc1ccccc1)C2 returned Pf Dd2 growth 2µM*.
Screening Cc1ccc(NC(=O)N2CC(C(=O)N(C)C)C3(CCOCC3)C2)cc1C (centres undefined) returned Pf Dd2 growth 6.4%.
For CCOc1ccccc1CN1CCC2(CCN(C(=O)C3CCCC3)CC2)Oc2ccccc21 the results were Pf Dd2 growth -16.8%.
`O=C(CN1CCOC1=O)N1CCCC(CCc2ccc(F)cc2F)C1` (centres undefined) gave Pf Dd2 growth -17.9%.
CC1=C(C(=O)Nc2ccccc2)C(c2cc(Br)ccc2F)n2ncc(C(=O)Nc3ccccc3)c2N1 (centres undefined) was read as Pf Dd2 growth 1.12µM*.
Cc1nc2c(c(-c3ccc(O)cc3)n1)CN(Cc1ccsc1)CC2 was read as Pf Dd2 growth inactive.
COc1cccc(C(=O)Nc2ccccc2-c2nc3ccccc3s2)c1 was read as Pf Dd2 growth inactive.
`CC1=C[C@@H](CNCCN(C)C)[C@H](C(C)C)C[C@H]1Cc1nnc(C)o1` gave Pf Dd2 growth inactive.
Cc1cccc(NC(=O)c2cnc(-c3ccccc3)nc2-c2ccncc2)c1C was read as Pf Dd2 growth -14.2%.
`Cc1cc(NC(=O)CCS(=O)(=O)c2cc3c4c(c2)CCN4C(=O)CC3)ccc1Br` gave Pf Dd2 growth 15.0%.

Bioassay records (PubChem BioAssay)
